PubChem BioAssay (Tox21)
“And” between values parts separate entries of the source, which are not always exact repeats. Equal entries are not always repeated. Inconclusive results are not listed. A call without a number means that no potency is given here. Where a structure was tested more than once in an assay, its records may differ in their call. The source made the active and inactive calls. Unless noted, the call rests on the fitted dose curve; in most records, active means well fitted curve in the direction sought with a large enough effect in the repeat runs; inconclusive means weak or mixed curves; inactive means no such curve, though single readings can be large; an effect the other way counts as inactive or inconclusive.

What was measured:
[1] = A CellTox Green Cytotoxicity Assay to monitor cytotoxicity in HEK293 cells - 32 hour (AID 1224881); further: nearly all actives have a fitted effect of over 40% in size; further: potency means the concentration at half of the fitted maximal effect
Summary of the method: (§1)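 Homogeneous no-lysis format: HEK293 cell suspension mixed with CellTox Green reagent, seeded, incubated 5 h at 37 C/5% CO2, then dosed by pintool with compound in DMSO.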

[2] = A CellTox Green Cytotoxicity Assay to monitor cytotoxicity in HepG2 cells - 0 hour (AID 1224882); further: nearly all actives have a fitted effect of over 35% in size
Summary of the method: (§2)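 Fluorescent DNA-binding dye, 600 HepG2 cells/well, 5 h preincubation then compound in DMSO; same plates read at 0–40 h, 37 C.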

[3] = A CellTox Green Cytotoxicity Assay to monitor cytotoxicity in HepG2 cells - 32 hour (AID 1224883); further: nearly all actives have a fitted effect of over 50% in size; further: potency means the concentration at half of the fitted maximal effect
Summary of the method: as §2

[4] = qHTS RealTime-Glo MT Cell Viability Assay in HepG2 cells - 16 hour (AID 1224885); further: nearly all actives have a fitted effect of over 50% in size; further: potency means the concentration at half of the fitted maximal effect
Summary of the method: (§3)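 HepG2 cells were seeded at 600 cells/well together with NanoLuc luciferase and a cell-permeant prosubstrate, preincubated 5 h at 37 C/5% CO2, then pin-dosed with compounds in DMSO. Nonlytic luminescence from viable cells was read at each time point.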

[5] = qHTS RealTime-Glo MT Cell Viability Assay in HEK293 cells - 24 hour (AID 1224886); further: nearly all actives have a fitted effect of over 50% in size; further: potency means the concentration at half of the fitted maximal effect
Summary of the method: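 HEK293 cells were seeded at 600 cells/well together with NanoLuc luciferase and cell-permeant prosubstrate, preincubated 5 h at 37 C/5% CO2, then given compound in DMSO by pintool. Luminescence from viable-cell prosubstrate reduction was read repeatedly over 40 h.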

[6] = A CellTox Green Cytotoxicity Assay to monitor cytotoxicity in HEK293 cells - 16 hour (AID 1224888); further: nearly all actives have a fitted effect of over 35% in size; further: potency means the concentration at half of the fitted maximal effect
Summary of the method: as §1

[7] = qHTS RealTime-Glo MT Cell Viability Assay in HepG2 cells - 0 hour (AID 1224889); further: nearly all actives have a fitted effect of over 50% in size; further: potency means the concentration at half of the fitted maximal effect
Summary of the method: as §3

[8] = A CellTox Green Cytotoxicity Assay to monitor cytotoxicity in HepG2 cells - 8 hour (AID 1224890); further: nearly all actives have a fitted effect of over 45% in size; further: potency means the concentration at half of the fitted maximal effect
Summary of the method: as §2

[9] = qHTS assay to identify small molecule antagonists of the estrogen receptor alpha (ER-alpha) signaling pathway using the BG1 cell line in the presence of 0.1 nM 17-beta-estradiol - cell viability counter screen (AID 1259241); further: nearly all actives have a fitted effect of over 40% in size; further: potency means the concentration at half of the fitted maximal effect
Summary of the method: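 Estradiol-stimulated (0.1 nM) VM7Luc4E2 cells exposed to compounds 22 hr; viability measured by fluorescence of cleaved CellTiter-Fluor substrate after 30 min.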

[10] = qHTS assay to identify small molecule antagonists of the androgen receptor (AR) signaling pathway using the MDA cell line in the presence of 0.5 nM R1881 - cell viability counter screen (AID 1259242); further: nearly all actives have a fitted effect of over 45% in size; further: potency means the concentration at half of the fitted maximal effect
Summary of the method: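 Human breast carcinoma MDA-kb2 cells, cultured without CO2, receive compounds alongside 0.5 nM (final) R1881 agonist. After 16 hr at 37C, viability is taken as live-cell protease signal.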

[11] = target: Androgen receptor (Homo sapiens) (UniProt P10275); assay: qHTS assay to identify small molecule antagonists of the androgen receptor (AR) signaling pathway using the MDA cell line in the presence of 0.5 nM R1881 (AID 1259243); further: nearly all actives have a fitted effect of over 50% in size; further: potency means the concentration at half of the fitted maximal effect
Summary of the method: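 Cells: MDA-kb2 (MMTV-luc). Stimulus: 0.5 nM R1881. Time: 16 hr, 37C, no CO2. Detection: ONE-Glo luminescence after 30 min at RT.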

[12] = target: Estrogen receptor (Homo sapiens) (UniProt P03372); assay: qHTS assay to identify small molecule antagonists of the estrogen receptor alpha (ER-alpha) signaling pathway using the BG1 cell line in the presence of 0.1 nM 17-beta-estradiol (AID 1259244); further: nearly all actives have a fitted effect of over 50% in size; further: potency means the concentration at half of the fitted maximal effect
Summary of the method: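 Seeding of stripped-serum-adapted VM7Luc4E2 cells, 24 h attachment, compound transfer, then 0.1 nM final 17beta-estradiol; after 22 h incubation, ONE-Glo reagent and luminescence reading.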

[13] = qHTS assay to identify small molecule HDAC inhibitors (AID 1259364);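 further: wild-type HCT-116 cells with endogenous class I/II HDAC activity; top concentration of the series differs between compounds; nearly all actives have a fitted effect of over 45% in size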
Summary of the method: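 After a 2 hr compound incubation (37C, 5% CO2), HCT-116 cells seeded at 1,500/well the day before received HDAC-Glo reagent; signal read as luminescence after 30 min at room temperature.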

[14] = qHTS assay to identify small molecule agonists of the sonic hedgehog signaling (Shh) pathway - cell viability counter screen (AID 1259366); further: nearly all actives have a fitted effect of over 50% in size; further: potency means the concentration at half of the fitted maximal effect
Summary of the method: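 Same-well cytotoxicity read. Gli1-Luc reporter 3T3 cells; compounds 24hr, 37C/5% CO2; CellTiter-Fluor fluorescence.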

[15] = qHTS assay to identify small molecule antagonists of the sonic hedgehog signaling (Shh) pathway - cell viability counter screen (AID 1259367); further: nearly all actives have a fitted effect of over 55% in size; further: potency means the concentration at half of the fitted maximal effect
Summary of the method: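 Cytotoxicity was assessed in parallel with Shh reporter activity by measuring live-cell protease fluorescence (CellTiter-Fluor) in NIH/3T3 cells stably carrying Gli1-Luc, treated with compound under conditioned medium stimulation for 23 hr plus 1 hr reagent incubation.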

[16] = qHTS assay to identify small molecule agonists of the sonic hedgehog signaling (Shh) pathway (AID 1259368; calls by dose curve;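 further: NIH/3T3-derived 3T3Gli1-Luc cells carrying a stable Gli1-driven firefly luciferase reporter; series mostly up to about 92 µM; nearly all actives have a fitted effect of over 15% in size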)
Summary of the method: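 Stable NIH/3T3 Gli1-Luc reporter clone; 24 hr cpd exposure after a 4 hr settling period; luminescence endpoint.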

[17] = A CellTox Green Cytotoxicity Assay to monitor cytotoxicity in HEK293 cells - 8 hour (AID 1224884); further: nearly all actives have a fitted effect of over 35% in size; further: potency means the concentration at half of the fitted maximal effect
Summary of the method: as §1

[18] = qHTS assay to identify small molecule HDAC inhibitors - cell viability counter screen (AID 1259365); further: nearly all actives have a fitted effect of over 50% in size; further: potency means the concentration at half of the fitted maximal effect
Summary of the method: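 After overnight seeding at 1,500 cells per well, wild-type HCT-116 cultures took up compounds in DMSO for 2hr at 37 C. Viable cell content came from luminescence with CellTiter-Glo.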

[19] = qHTS RealTime-Glo MT Cell Viability Assay in HEK293 cells - 8 hour (AID 1224887); further: nearly all actives have a fitted effect of over 50% in size; further: potency means the concentration at half of the fitted maximal effect
Summary of the method: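 Measured as luminescence from the same continuously cultured HEK293 wells at successive time points (0, 8, 16, 24, 32, 40 h) after compound addition. Reagent present from seeding; dosing at 5 h; incubation 37 C.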

[20] = qHTS assay to identify small molecule phospholipidosis (PLD) inducers (AID 1259344; active means well fitted curve in the direction sought with a large enough effect; an effect the other way counts as inactive or inconclusive)
Summary of the method: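 Cells (HepG2, 900 per well) attach for 4 h, receive LipidTOX Red and compound together, incubate 24 h at 37 C, are fixed 30 min with paraformaldehyde/Hoechst, then imaged at one site per well.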

Chain of Estrogen receptor (Homo sapiens) (P03372 whole entry, looked up): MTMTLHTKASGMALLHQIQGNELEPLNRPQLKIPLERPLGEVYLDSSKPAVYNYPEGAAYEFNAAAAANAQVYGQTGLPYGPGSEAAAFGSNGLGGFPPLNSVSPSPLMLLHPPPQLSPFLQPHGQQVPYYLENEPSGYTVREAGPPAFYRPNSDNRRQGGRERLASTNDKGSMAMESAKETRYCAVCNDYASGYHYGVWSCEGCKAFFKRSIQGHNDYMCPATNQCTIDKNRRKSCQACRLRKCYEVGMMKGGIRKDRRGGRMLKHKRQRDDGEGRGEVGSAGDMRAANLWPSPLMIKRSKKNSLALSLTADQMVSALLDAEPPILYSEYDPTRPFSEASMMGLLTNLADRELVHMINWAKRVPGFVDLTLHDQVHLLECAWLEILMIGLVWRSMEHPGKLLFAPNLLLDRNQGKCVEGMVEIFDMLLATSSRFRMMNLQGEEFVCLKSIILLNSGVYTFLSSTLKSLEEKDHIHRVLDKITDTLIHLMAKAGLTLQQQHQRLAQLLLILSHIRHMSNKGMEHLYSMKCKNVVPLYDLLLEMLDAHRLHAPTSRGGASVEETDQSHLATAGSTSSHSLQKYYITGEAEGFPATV
Chain of Androgen receptor (Homo sapiens) (P10275 whole entry, looked up): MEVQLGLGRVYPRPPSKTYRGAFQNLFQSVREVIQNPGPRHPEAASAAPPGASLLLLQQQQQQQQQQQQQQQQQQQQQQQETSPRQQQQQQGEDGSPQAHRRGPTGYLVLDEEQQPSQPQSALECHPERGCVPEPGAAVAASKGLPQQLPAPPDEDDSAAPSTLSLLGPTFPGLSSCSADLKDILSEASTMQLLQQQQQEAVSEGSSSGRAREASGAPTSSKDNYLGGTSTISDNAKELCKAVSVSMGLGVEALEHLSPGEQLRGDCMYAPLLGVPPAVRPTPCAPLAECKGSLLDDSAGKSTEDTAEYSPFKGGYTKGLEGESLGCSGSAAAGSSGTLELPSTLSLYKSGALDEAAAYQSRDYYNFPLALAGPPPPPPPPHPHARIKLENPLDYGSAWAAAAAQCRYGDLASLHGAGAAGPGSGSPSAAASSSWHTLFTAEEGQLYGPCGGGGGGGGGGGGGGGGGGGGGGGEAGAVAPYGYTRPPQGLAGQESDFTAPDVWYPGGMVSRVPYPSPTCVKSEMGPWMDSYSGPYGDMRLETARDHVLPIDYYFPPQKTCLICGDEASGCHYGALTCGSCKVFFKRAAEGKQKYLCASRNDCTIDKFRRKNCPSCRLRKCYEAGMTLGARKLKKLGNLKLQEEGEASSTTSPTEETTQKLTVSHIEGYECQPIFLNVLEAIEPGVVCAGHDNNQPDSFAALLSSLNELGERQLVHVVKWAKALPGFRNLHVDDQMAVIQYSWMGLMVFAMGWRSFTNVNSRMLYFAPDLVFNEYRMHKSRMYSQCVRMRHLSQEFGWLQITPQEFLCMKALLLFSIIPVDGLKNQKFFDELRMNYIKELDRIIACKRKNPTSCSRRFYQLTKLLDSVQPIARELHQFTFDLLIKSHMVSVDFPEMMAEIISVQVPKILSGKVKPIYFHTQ

Row | SMILES | Potency [1] | Potency [2] | Potency [3] | Potency [4] | Potency [5] | Potency [6] | Potency [7] | Potency [8] | Potency [9] | Potency [10] | Potency [11] | Potency [12] | Potency [13] | Potency [14] | Potency [15] | Potency [16] | Potency [17] | Potency [18] | Potency [19] | Potency [20]
1 | C=CC(=O)OCC(COC(=O)C=C)(COC(=O)C=C)COC(=O)C=C | 27.5 µM (active) | inactive | 38.9 µM (active) | 4.9 µM (active) | 3.89 µM (active) | inactive | inactive | inactive | 19.3 µM (active) | 13.7 µM (active) | 4.33 µM (active) | 15.4 µM (active) | inactive | 5.45 µM (active) | 7.7 µM (active) | inactive | – | – | – | –
2 | COc1cccc2c1C(=O)c1c(O)c3c(c(O)c1C2=O)C[C@@](O)(C(=O)CO)CC3OC1CC(N2CCOC(OC)C2)C(O)C(C)O1 (some centres undefined) | inactive | inactive | 0.0425 µM (active) | – | 0.0535 µM (active) | inactive | inactive | 21.3 µM (active) | 13.3 µM (active) | – | 0.119 µM (active) | 0.15 µM (active) | – | 0.237 µM (active) | 0.168 µM (active) | – | inactive | inactive | – | –
3 | CC(C)CC(C)(c1ccc(O)cc1)c1ccc(O)cc1 | 49.1 µM (active) | inactive | 43.8 µM (active) | – | 43.8 µM (active) | – | inactive | inactive and 49 µM (active) | inactive | inactive | – | – | inactive | 54.6 µM (active) | 61.3 µM (active) | – | 24.6 µM (active) and inactive | inactive | 43.8 µM (active) and inactive | –
4 | O=C/C(Cl)=C(/Cl)C(=O)O | inactive | inactive | 54.9 µM (active) | – | – | inactive | inactive | inactive | inactive | inactive | – | inactive | – | – | – | inactive | inactive | inactive | inactive | –
5 | CCCN(CCC)c1c([N+](=O)[O-])cc(S(N)(=O)=O)cc1[N+](=O)[O-] | 26.2 µM (active) | inactive | 26.2 µM (active) | 24.5 µM (active) | 23.3 µM (active) | 52.2 µM (active) | inactive | 23.3 µM (active) | – | – | – | – | inactive | 54.5 µM (active) | 24.3 µM (active) | inactive | – | – | 31.6 µM (active) | inactive
6 | O=c1oc2ccccc2c(O)c1Cc1c(O)c2ccccc2oc1=O | inactive | inactive | inactive | – | inactive | inactive | – | inactive | inactive | inactive | – | – | inactive | inactive | inactive | – | inactive | inactive | inactive | inactive
7 | CC(C)(C)OO | inactive | inactive | inactive | inactive | inactive | inactive | inactive | inactive | inactive | inactive | inactive | – | inactive | inactive | inactive | inactive | – | inactive | inactive | –
8 | O=c1ssc(Cl)c1Cl | 24.5 µM (active) | inactive | 19.5 µM (active) | 21.9 µM (active) | 15.5 µM (active) | 38.9 µM (active) | 43.6 µM (active) | 24.5 µM (active) | inactive | 54.5 µM (active) | – | inactive | – | 30.6 µM (active) | – | – | – | inactive | 17.4 µM (active) | –
9 | O=[N+]([O-])O.O=[N+]([O-])O.[Cd] | 38.9 µM (active) | inactive | 43.6 µM (active) | – | – | inactive | inactive | inactive | – | inactive | – | – | inactive | 8.63 µM (active) | 15.4 µM (active) | inactive | inactive | inactive | inactive | –
10 | C[C@H]1CC[C@@H]2[C@@H](C)[C@H]3[C@H](C[C@H]4[C@@H]5CC=C6CC(O[C@@H]7O[C@H](CO)[C@H](O)[C@H](O[C@@H]8O[C@H](CO)[C@@H](O)[C@H](O)[C@H]8O)[C@H]7O[C@H]7O[C@@H](C)[C@H](O)[C@@H](O)[C@H]7O)CC[C@]6(C)[C@H]5CC[C@]34C)N2C1 (some centres undefined) | 5.06 µM (active) | inactive | 22.6 µM (active) | 50.6 µM (active) | 12.7 µM (active) | 7.14 µM (active) | inactive | 25.3 µM (active) | inactive | 25.1 µM (active) | – | inactive | inactive | – | inactive | – | – | 28.2 µM (active) | 8.99 µM (active) | inactive
11 | CCCOCC(=Nc1ccc(Cl)cc1C(F)(F)F)n1ccnc1 | 48.9 µM (active) | inactive | 43.6 µM (active) | – | 43.6 µM (active) | 54.9 µM (active) | inactive | – | – | – | – | – | inactive | – | 54.4 µM (active) | inactive | 54.9 µM (active) | – | 43.6 µM (active) | –
12 | CC1(C)CN=C(NN=C(/C=C/c2ccc(C(F)(F)F)cc2)/C=C/c2ccc(C(F)(F)F)cc2)NC1 | 54.9 µM (active) | inactive | 17.4 µM (active) | 19.5 µM (active) | 43.6 µM (active) | – | inactive | 34.7 µM (active) | 61.1 µM (active) | 24.3 µM (active) | 17.2 µM (active) | 48.6 µM (active) | inactive | 19.3 µM (active) | 17.2 µM (active) | inactive | – | inactive | – | –
